Laboratory results reported in PubChem BioAssay (NCATS).
Where “and” joins values, the source holds several entries; their conditions need not be identical. Equal entries are not always repeated. Values without a mark were called inactive. Records with an inconclusive call do not appear. Where a call stands in place of a potency, no number is given. Calls of active or inactive are those of the source. Calls follow the shape of the dose curve; as a rule, active = well fitted curve in the direction sought with a large enough effect; inconclusive = small, poorly fitted or top-dose-only effect, or another doubt; inactive = no such curve, though single readings can be large; an effect the other way counts as inactive or inconclusive.

Experiments:
[1] = target: Glutathione peroxidase 1 (Homo sapiens) (UniProt P07203); assay: Primary qHTS Assay for Inhibitors of Recombinant Selenoprotein Glutathione Peroxidase 1 (GPX1) (AID 1845191); conditions: recombinant GPX1, GR-coupled NADPH fluorescence, 15 min; series mostly up to 48.8 µM; also: nearly all actives have a fitted effect of over 65% in size
How it was run: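 NADPH consumption tracked by fluorescence at 340/450 nm between t=0 and t=15 min, room temperature. Final mix: 10 nM GPX1, 100 nM glutathione reductase, 1 mM GSH, 0.5 mM NADPH, 0.5 mM cumene hydroperoxide, 0.01% BSA; 30 min compound–enzyme preincubation.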

[2] = target: Phospholipid hydroperoxide glutathione peroxidase GPX4 (Homo sapiens) (UniProt P36969); assay: Primary qHTS Assay for Inhibitors of Recombinant Selenoprotein Glutathione Peroxidase 4 (GPX4) (AID 1845192); conditions: recombinant GPX4, GR-coupled NADPH fluorescence, 15 min; series mostly up to 50 µM; also: nearly all actives have a fitted effect of over 65% in size
How it was run: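 NADPH consumption followed by fluorescence at 340/450 nm, t=0 and after 15 min at room temperature. Reaction started with cumene hydroperoxide (0.5 mM final) after 30 min compound–GPX4 preincubation; final 200 nM GPX4, 100 nM GR, 1 mM GSH, 0.5 mM NADPH.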

[3] = target: Luciferin 4-monooxygenase (Photinus pyralis) (UniProt P08659); assay: Primary firefly luciferase (FLuc) qHTS assay for identification of artifact compounds. (AID 1845220); conditions: purified firefly luciferase, luminescence, 5 min; series mostly up to 54.1 µM; also: nearly all actives have a fitted effect of over 60% in size
How it was run: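 Compounds sat 15 min at room temperature with 10 uM luciferin and 10 uM ATP (pH 7.6 Tris acetate). Firefly luciferase (10 nM final) was then added, and luminescence was read 5 min later. Data normalized to no-enzyme and DMSO controls were Hill-fitted.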

[4] = Primary fluorescence-based thiol-reactive (MSTI) qHTS assay for identification of artifact compounds. (AID 1845221); conditions: MSTI thiol-reactivity probe, 1 h; series mostly up to 53.8 µM; also: nearly all actives have a fitted effect of over 65% in size; also: potency is read from the fitted curve at half-maximal effect;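 as to activity change, negative = thiol reactive: thiol-reactive compounds lower the probe fluorescence signal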
How it was run: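 Probe: MSTI 4 uM, PBS pH 7.4, 2% DMSO. Incubation 1 h, RT, light-protected. Readout fluorescence 525/598 nm.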

[5] = tested on: Nanoluciferase (engineered Oplophorus gracilirostris luciferase); assay: Primary Nanoluciferase (NLuc) qHTS assay for identification of artifact compounds. (AID 1845222); conditions: NLuc-conditioned medium, Nano-Glo luminescence, 5 min; series mostly up to 54.1 µM
How it was run: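 Luminescence from secreted NLuc (filtered, 1:55-diluted S16 cell medium) read 5 min after Nano-Glo substrate; compounds preincubated 15 min, RT. Hill fits of inhibition normalized to DMSO and no-enzyme.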

Phospholipid hydroperoxide glutathione peroxidase GPX4 (Homo sapiens), sequence (P36969 whole entry, looked up): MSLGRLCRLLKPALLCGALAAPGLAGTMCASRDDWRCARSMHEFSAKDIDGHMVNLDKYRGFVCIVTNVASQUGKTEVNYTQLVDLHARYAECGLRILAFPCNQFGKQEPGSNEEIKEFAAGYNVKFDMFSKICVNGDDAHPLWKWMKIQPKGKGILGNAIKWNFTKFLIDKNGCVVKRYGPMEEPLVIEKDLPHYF
Glutathione peroxidase 1 (Homo sapiens), sequence (P07203 whole entry, looked up): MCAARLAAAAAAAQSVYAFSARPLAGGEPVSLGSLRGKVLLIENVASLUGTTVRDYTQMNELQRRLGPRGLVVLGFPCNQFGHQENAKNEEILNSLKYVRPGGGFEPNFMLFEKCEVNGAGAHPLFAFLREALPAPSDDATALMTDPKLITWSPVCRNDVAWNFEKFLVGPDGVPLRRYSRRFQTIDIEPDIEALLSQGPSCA

| SMILES | Potency [1] | Potency [2] | activity change, negative = inhibition [3] | activity change, negative = thiol reactive [4] | activity, negative = inhibition [5] | Potency [3] | Potency [4] | Potency [5] |
| --- | --- | --- | --- | --- | --- | --- | --- | --- |
| CC(=O)c1c(C)c2cnc(Nc3ccc(N4CCNCC4)cn3)nc2n(C2CCCC2)c1=O | inactive | inactive | 1.06% [at 6.45 µM] | 7.61% [at 6.41 µM] | 0% [at 6.45 µM] |  |  |  |
| COc1ccc2c(OCc3nnc4ccc(-c5ccccc5)nn34)ccnc2c1 | inactive | inactive |  |  |  | inactive | inactive | inactive |
| COc1ccc(F)c(F)c1C(=O)c1cnc(NC2CCN(S(C)(=O)=O)CC2)nc1N | inactive | inactive |  |  |  | inactive | inactive | inactive |
| CCCCOc1c(C(=O)c2c(F)cc(C)cc2F)cnc2n[nH]cc12 | inactive | inactive |  |  |  | inactive | inactive | inactive |
| O=C(Nc1ncc(-c2cc(C(F)F)nn2-c2c(Cl)cccc2Cl)s1)C1CC1 | inactive | inactive |  |  |  | inactive | inactive | inactive |
| CN(C1CCc2c(c3ccccc3n2CC(=O)O)C1)S(=O)(=O)c1ccc(F)cc1 (stereo not given) | inactive | inactive |  |  |  | inactive | 2.67 µM (active) and 2.12 µM (active) | inactive |
| CC(C)c1nn(-c2c(Cl)cccc2Cl)c2nc(Cc3ccc(OCCO)cc3)[nH]c(=O)c12 | inactive | inactive |  |  |  | inactive | inactive | inactive |
| Cn1c(=O)n(-c2ccc(C(C)(C)C#N)cc2)c2c3cc(-c4cnc5ccccc5c4)ccc3ncc21 | inactive | inactive |  |  |  | inactive | inactive | inactive |
| Cc1c(NC(=O)OC[C@@H]2COCCN2)cn2ncnc(Nc3ccc4c(cnn4Cc4cccc(F)c4)c3)c12 | inactive | inactive |  |  |  | inactive | inactive | inactive |
